In the library only some 8.1% were active in any assay of this set; here they are far more common.
MCF10A rereplic: induces DNA re-replication in MCF 10a normal breast cells | MCF 10A DNA re-replication, Hoechst nuclear intensity, 48 h | Potency, µM (highest dose often 46.1 µM), for inactives: top-dose activity, positive = re-replication, usual class: activators | 2.9% of 350,000 active; note: % of control where 0% means no effect; nearly all actives have a fitted effect of over 50% in size
SW480 rereplic: inducers of DNA re-replication in SW480 colon cancer cells; SW480 DNA re-replication, Hoechst DNA content imaging, 48 h; Potency, µM (doses to about 46.1 µM), inactives show top-dose re-replication activation, usual class: activators; 1.8% of 340,000 active; AID 624297; note: % of control where 0% means no effect; nearly all actives have a fitted effect of over 55% in size
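Cells (250 per well) received 23 nL compound or DMSO by pin tool and were kept 48 hr at 37 C, 5% CO2. Nuclei were then stained with Hoechst for 40 min and scanned for DNA content.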
KB-V1 cytotox: KB-V1 MDR subline cytotoxicity. KB-V1 MDR cells viability, CellTiter-Glo, 72 h. Potency, µM (top dose mostly 46.1 µM), hits mostly cytotoxic. 3.4% of 400,000 active. AID 1347076; note: % is set by controls: 0 for no effect and ±100 for the full control effect; nearly all actives have a fitted effect of over 60% in size
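In this primary screen, KB-V1 cells overexpressing P-gp are incubated with library compounds (lowest to highest concentration) for 72 h at 37 degrees C before a luminescent ATP viability read.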
ELG1 repair inh: inhibitors of ELG1-dependent DNA repair in HEK293T cells; HEK293T ELG1-luciferase reporter, luminescence, 16 h; DNA damage induced by 5-fluorouridine; Potency, µM (series often up to 46.1 µM), for inactives: top-dose activity change, negative = inhibition, most hits filed as inhibitors; 2.3% of 330,000 active; AID 504467; note: % is set by controls: 0 for no effect and ±100 for the full control effect; nearly all actives have a fitted effect of over 55% in size
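Step one: seed 2,000 cells per well. Step two: pin-transfer compound or DMSO alongside 5-fluorouridine. Step three: incubate 16 hr, 37 °C, 5% CO2. Step four: add ONE-Glo, wait 30 min, read luminescence.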
KB-3-1 tox: KB-3-1 parental cell cytotoxicity; KB-3-1 viability, CellTiter-Glo ATP luminescence, 72 h; Potency, µM (highest dose often 46.1 µM), hits mostly cytotoxic; 1.4% of 400,000 active; AID 1347075; note: % is set by controls: 0 for no effect and ±100 for the full control effect; nearly all actives have a fitted effect of over 60% in size
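72 h, 37 °C compound treatment of KB-3-1 parental cells; CellTiter-Glo added, 10 min, luminescence read. Data corrected against DMSO-only plates and normalized before curve fitting.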
The depositor's hits bear a star; i = inactive; ? = inconclusive; / = no result given. Calls come from the whole dose curve; as a rule, active = well fitted curve in the direction sought with a large enough effect; inconclusive = small, poorly fitted or top-dose-only effect, or another doubt; inactive = no such curve, though single readings can be large; an effect the other way counts as inactive or inconclusive. Potency is the fitted concentration of half-maximal effect.

SMILES | MCF10A rereplic | SW480 rereplic | KB-V1 cytotox | ELG1 repair inh | KB-3-1 tox
O=C(CCSc1ccc(Cl)cc1)N1CCN(c2ccc(O)cc2)CC1 | ? | ? | ? | 8.2µM* | ?
O=C(Nc1nnc(COc2ccc(Cl)cc2)s1)c1ccc([N+](=O)[O-])cc1 | 8.3% | 1.0% | ? | -13.0% | i
CCCn1nc(NC(=O)C(C)(C)C)c2cc3cc(OC)ccc3nc21 | 14.6µM* | 20.6µM* | ? | -22.2% | i
CC(=NCCc1c(C)[nH]c2ccc(OCc3ccccc3)cc12)C1=C(O)CC(c2ccccc2)CC1=O (stereo unspecified) | 1.0% | 2.3% | ? | ? | i
Cc1nc2c(-c3ccc(Cl)cc3)c(C)[nH]n2c(=O)c1Cc1ccccc1 | ? | ? | ? | 4.11µM* | i
CCN(C(=O)COC(=O)c1cc(-c2ccccc2)nc2c1c(C)nn2-c1ccccc1)C1CCS(=O)(=O)C1 (stereo unspecified) | ? | 5.0% | i | ? | i
Nc1ccc(O)c2c1C(=O)c1ccccc1C2=O | -37.4% | -84.7% | i | -19.9% | i
C=CCn1c(=O)c2ccccc2n2c(SCC(=O)Nc3sc(C(=O)N(CC)CC)c(C)c3C(=O)OCC)nnc12 | 4.9% | ? | i | 20.6µM* | ?
Cc1ccc2nc(-c3ccccc3)cc(C(=O)Nc3cccnc3)c2c1 | 9.7% | -0.7% | 2.91µM* | -13.8% | i
Cc1ccc(S(=O)(=O)c2c(N)n(Cc3ccco3)c3nc4ccccc4nc23)cc1 | ? | ? | i | -11.1% | ?
CCCCC(=NCCc1c(C)[nH]c2ccc(OC)cc12)C1=C(O)CC(c2ccccc2)CC1=O (stereo unspecified) | 2.59µM* | 7.31µM* | 5.8µM* | 10.3µM* | 3.66µM*
O=C(CSc1ncc(-c2ccccc2)[nH]1)Nc1cccc(O)c1 | -22.5% | -8.0% | i | 16.4µM* | i
O=C(Nc1cc(Cl)cc(Cl)c1)c1coc(=O)c(Br)c1 | ? | ? | i | 16.3% | i
COc1ccccc1CN1C(=O)CN(C2CCCC2)C(=O)C1c1ccc(F)cc1 (stereo unspecified) | -6.5% | 18.4% | 3.66µM* | 10.6% | i
O=C(Oc1ccccc1Cl)c1ccccc1 | 16.4µM* | 15.0% | / | / | /
O=c1cn[nH]c2ccccc12 | 3.2% | 1.1% | i | 0.0% | i
CN[C@H]1C[C@H]2c3[nH]c4ccc(-c5ccc(OC)cc5)cc4c3CCN2C(=O)[C@H]1[C@H](C)O | / | / | ? | / | 5.8µM*
O=C1C=C(NCc2ccco2)CCC1 | -5.4% | -12.7% | i | -2.9% | i
COc1cc2c(-c3ccc(C)cc3)nc3c(c(C)nn3-c3ccccc3)c2cc1OC | / | / | ? | / | i
CCCn1c(SCC(=O)Nc2ccccc2N2CCCCC2)nc2c1c(=O)n(C)c(=O)n2C | 2.7% | 5.2% | ? | 7.31µM* | i
COc1ccccc1CNC(=O)C/C(C)=N/NC(=O)COc1ccc(C)cc1Br | -1.1% | -370.4% | i | -26.1% | 23.1µM*
O=C(CCc1ccc(S(=O)(=O)N2CCOCC2)cc1)OCC(=O)c1ccccc1F | -2.5% | -6.4% | i | ? | i
O=C(Nc1ccc(Oc2ccccc2)nc1)C1CCCCN1Cc1cccc(OCCO)c1 (stereo unspecified) | 16.6% | -16.6% | i | 0.8% | i
COc1cccc(NC(=S)NC(=O)Cc2ccc(Cl)cc2)c1 | 0.9% | 5.6% | i | -4.7% | i
Cc1cnc(C(=O)Nc2nc(-c3ccccc3)cs2)cn1 | -3.6% | -12.2% | 23.1µM* | ? | i
SMILES | MCF10A rereplic | SW480 rereplic | KB-V1 cytotox | ELG1 repair inh | KB-3-1 tox
c1ccc(-c2nc3ccccn3c2NCc2ccc3c(c2)OCO3)cc1 | 22.7% | -0.4% | i | -0.8% | i
Cc1ccc(C(=O)C[n+]2cc(-c3ccc(C)cc3)n3c2CCCCC3)cc1 | ? | 11.2% | i | 16.4µM* | 0.92µM*
COc1ccc(CN(C)C(=O)COC(=O)c2cc([N+](=O)[O-])ccc2N2CCCC2)c(OC)c1OC | 13.3% | 1.7% | i | 14.6µM* | ?
CNCc1ccccc1Sc1cccc2ccccc12 | ? | ? | 14.6µM* | -19.7% | ?
Cc1cccc2cc(C#N)c(NCCNC(=O)COc3ccccc3)nc12 | ? | 7.8% | i | 14.7% | ?
Cc1ccc(S(=O)(=O)c2nc(-c3ccccc3Cl)oc2N(C)C)cc1 | 12.1% | ? | 10.3µM* | ? | 18.4µM*
Cn1nnnc1SCC(=O)Nc1cc(C(F)(F)F)ccc1N1CCOCC1 | 0.2% | -6.3% | i | 13.7% | i
C[C@H](CO)N1C[C@H](C)[C@@H](CN(C)S(=O)(=O)c2ccc(F)cc2)Oc2ccc(NC(=O)Nc3ccc4c(c3)OCO4)cc2C1=O | ? | -7.3% | i | ? | i
O=C1CCC(C(=O)OCC(=O)Nc2ccccc2Br)=NN1 | / | / | i | / | i
O/N=C/c1cn(-c2ccccc2)nn1 | ? | -42.8% | i | ? | i
CCOc1ccc(OCCC(=O)N(CC)CC(=O)Nc2ccccc2OC)cc1 | -9.4% | -100.5% | i | / | i
CCc1nnc(NC(=O)c2ccc(-c3ccccc3Cl)o2)s1 | -1.2% | -15.8% | i | ? | i
COc1ccc(-c2cc(C(=O)N3CCCc4ccccc43)no2)cc1 | 27.4% | -2.7% | 14.6µM* | ? | i
COc1cc(CNc2ncnc3c2ncn3[C@H]2CN(Cc3cccc4ccccc34)C[C@@H](CO)O2)cc(OC)c1OC | / | / | 20.6µM* | / | ?
Cc1cc(-c2nnc3n2CCCCC3)c(C)n1-c1ccccc1 | 26.7% | -1.6% | 20.6µM* | ? | ?
CCCCC[C@@H](C)N1C[C@@H](COCc2ccccc2)Oc2cc(N3CC[C@@H](O)C3)ccc2S1(=O)=O | / | / | i | / | ?
O=C(Nc1ccccc1)Nc1ccc(Br)cc1F | 3.2% | -6.3% | i | ? | i
CC(=O)Nc1ccc(NC(=O)C2CCCN(c3nnc(-n4cccc4)s3)C2)cc1 (stereo unspecified) | 6.3% | ? | i | -8.7% | i
COc1ccc(-c2nc3c(c(=O)n(C)c(=O)n3C)n2CC2CC(c3ccccc3)=NO2)cc1OC (stereo unspecified) | 8.4% | 0.6% | 5.8µM* | / | i
O=c1c2ccccc2sc2nc(CCl)nn12 | ? | -2.4% | ? | / | 6.51µM*
CCCCCC(C)NC(=O)c1cc(S(=O)(=O)N2CCCCC2)ccc1N1CCOCC1 (stereo unspecified) | 7.4% | -5.2% | i | -16.4% | i
COc1ccc(CCn2c(=N)c(C(=O)NCCN3CCOCC3)cc3c(=O)n4cccc(C)c4nc32)cc1OC | ? | 16.4µM* | i | ? | i

Screening data from PubChem.
